Assay outcomes deposited in PubChem by National Center for Advancing Translational Sciences (NCATS).
Compounds with a hit are over-represented: about 7.9% of the library has one in this group of screens.
SW480 rerep – induces DNA re-replication in SW480 colon adenocarcinoma cells; Potency, µM (series often up to 46.1 µM), for the others: at the highest dose re-replication activation, actives largely listed as activators; 340,000 compounds, 1.8% hits; SW480 DNA re-replication, Hoechst DNA content imaging, 48 h; note: % of control where 0% means no effect; nearly all actives have a fitted effect of over 55% in size
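Image-based read-out: total Hoechst fluorescence of nuclei (405 nm excitation, 500-530 nm emission), with hits raising the fraction of high-intensity nuclei. SW480 colon cells incubated 48 hr with compounds at 37 C.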
HT1080NT lethal – kills 2HG-producing HT-1080-NT fibrosarcoma cells; Potency, µM (top dose mostly 46.1 µM), without a hit: at the highest dose activity, negative = less viability, most hits filed as cytotoxic; AID 686970; 360,000 compounds, 1.6% hits; HT-1080-NT fibrosarcoma viability, CellTiter-Glo ATP luminescence, 48 h;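 note: NT is the 2HG producing partner of a matched IDH1 knockdown line; 0% = DMSO-treated cells and -100% = media-only wells without cells; nearly all actives have a fitted effect of over 55% in size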
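Luminescent CellTiter-Glo readout after 48 hours of compound exposure at 37 degrees C defined viability of HT-1080-NT cells. Activity was normalized to DMSO wells and cell-free media wells; concentration-response curves were fitted and assigned curve classes.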
MCF10A rereplic – inducers of DNA re-replication in MCF 10A breast cells; 350,000 compounds, 2.9% hits; MCF 10A DNA re-replication, Hoechst nuclear intensity, 48 h; Potency, µM (doses to about 46.1 µM), for inactives: at the highest dose activity, positive = re-replication, hits mostly activators; AID 624296; note: % of control where 0% means no effect; nearly all actives have a fitted effect of over 50% in size
KB-3-1 tox – KB-3-1 parental cell cytotoxicity. KB-3-1 viability, CellTiter-Glo ATP luminescence, 72 h. Potency, µM (highest dose often 46.1 µM), most hits filed as cytotoxic. 400,000 compounds, 1.4% hits. AID 1347075; note: % is set by controls: 0 for no effect and ±100 for the full control effect; nearly all actives have a fitted effect of over 60% in size
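72 h, 37 °C compound treatment of KB-3-1 parental cells; CellTiter-Glo added, 10 min, luminescence read. Data corrected against DMSO-only plates and normalized before curve fitting.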
HT1080 IDH1KD tx – HT-1080 IDH1 knockdown cell toxicity (counter line). 360,000 compounds, 2% hits. Potency, µM (titrated, usually from 46.1 µM), inactives show at the top dose activity, negative = toxicity, hits mostly cytotoxic. AID 686971. HT-1080 IDH1 knockdown viability, ATP luminescence, 48 h;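 note: 0% = DMSO wells and -100% = cell-free medium wells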
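After a 2 h attachment period, IDH1KD HT-1080 cells took pin-transferred compound for 48 h at 37 °C; ATP-based luminescence after 10 min room-temperature reagent incubation reported viability.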
KB-V1 MDR tox – KB-V1 MDR subline cytotoxicity; KB-V1 MDR cells viability, CellTiter-Glo, 72 h; AID 1347076; Potency, µM (highest dose often 46.1 µM), usual class: cytotoxic; 400,000 compounds, 3.4% hits; note: % is set by controls: 0 for no effect and ±100 for the full control effect; nearly all actives have a fitted effect of over 60% in size
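Cells of the MDR subline KB-V1 are plated, dosed with compound at multiple concentrations, and incubated 72 h at 37 degrees C; CellTiter-Glo is then added and luminescence read after 10 min.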
An asterisk follows results filed as active; i = inactive; ? = inconclusive; · = no result shown; [ ] = remark or other dose. Calls come from the whole dose curve; as a rule, active = well fitted curve in the direction sought with a large enough effect; inconclusive = small, poorly fitted or top-dose-only effect, or another doubt; inactive = no such curve, though single readings can be large; an effect the other way counts as inactive or inconclusive. Potency is the fitted concentration of half-maximal effect.

SMILES	SW480 rerep	HT1080NT lethal	MCF10A rereplic	KB-3-1 tox	HT1080 IDH1KD tx	KB-V1 MDR tox
Cc1ccc(CN2CCN(/N=C/c3sccc3C)CC2)c(C)c1	0%	14%	20%	i	24%	15µM*
CN(C)S(=O)(=O)c1ccc(NC(=O)/C=C/c2ccccc2Cl)cc1	16%	-12%	?	i	-27%	15µM*
C=CCn1c(-c2ccc(S(=O)(=O)N3CCOCC3)cc2)csc1=Nc1ccccc1	-5%	-13%	?	?	-17%	i
O=C1CCSC2(C(=O)N(Cc3ccc(F)cc3)c3ccccc32)N1c1ccc(F)c(F)c1 (configuration not stated)	·	·	·	i	·	i
CCC(Sc1ncnc2sc3c(c12)CCCC3)C(=O)OCC(C)C (configuration not stated)	·	·	·	i	·	i
CC(=O)c1ccc(N2CCN(C(=O)CCc3nnc4n(C)c(=O)c5sccc5n34)CC2)cc1	·	·	·	i	·	?
O=C(C[C@H]1C[C@H](C(=O)N2CCOCC2)[C@@]2(CCC3CCCC3)c3[nH]c4cc(-c5ccco5)ccc4c3CCN2C1=O)NCCc1ccccn1	?	21µM*	?	?	?	?
O=C(c1cnn(-c2ccccc2)c1)c1cc(Br)ccc1O	-2%	12%	3%	i	10%	?
CCOC(=O)c1ccsc1NC(=O)CCS(=O)(=O)c1ccccc1	?	2%	-1%	·	-15%	·
Fc1ccc(NCc2ccccc2-c2nnc(-c3ccccc3Cl)o2)cc1Cl	·	·	·	i	·	i
CN1CCN(c2ccc(Cl)cc2NC(=O)c2cc(=O)[nH]c3ccccc23)CC1	11%	-27%	0%	i	0%	i
O=C(Nc1ccc(Br)cn1)c1ccc2nccnc2c1	?	-1%	?	?	-4%	16µM*
Cc1nnc(N/N=C/c2cc(C)n(-c3ccc(F)cc3)c2C)n1N	18%	23µM*	?	i	?	i
CN(C)c1ccc(NC(=O)/C=C/c2c(Cl)cccc2Cl)cc1	6%	?	16µM*	?	?	13µM*
Cc1cc2ncn(/N=C/c3ccc([N+](=O)[O-])s3)c2cc1C	?	-2%	-5%	i	-6%	?
O=C(COC(=O)c1ccccc1Cc1ccccc1)Nc1ccc(SC(F)F)cc1	?	6%	26µM*	i	1%	?
CCCN1CNC(=S)N(c2ccccc2OC)C1	-34%	9%	-5%	i	15%	i
CC(NC(=O)c1ccc([N+](=O)[O-])o1)C1CC2CCC1C2 (configuration not stated)	10µM*	?	12µM*	?	?	?
Cc1cc(C)cc(-n2c(C)cc(/C=C3\C(=N)N4N=C(CC(C)C)SC4=NC3=O)c2C)c1	2%	1%	18µM*	?	9%	21µM*
CC(=O)c1c(C)[nH]c(C(=O)CSc2nnc(N)s2)c1C	-22%	18%	22%	i	-1%	i
O=C(OC1CCCCC1)c1ccc(NC(=O)c2ccco2)cc1	11%	-30%	15µM*	i	?	i
CCOc1ccccc1NC(C)C(=O)NC(=O)NC1CCCCC1 (configuration not stated)	0%	1%[9.24 µM]	12%	i	-3%	i
COc1cc2ncnc(NCc3cccc(F)c3F)c2cc1OC	-8%	-6%	-8%	i	5%	i
CCOC(=O)c1c(C)[nH]c(C)c1S(=O)(=O)N1CCC(C(=O)NCc2ccc(F)cc2)CC1	·	·	·	i	·	i
COc1cc(CN(C(=O)c2ccco2)c2ccc(C)cc2)ccc1O	-1%	-2%	-5%	i	-10%	13µM*
CC(=O)N1c2c(cc(Br)cc2S(=O)(=O)NCc2cccnc2)CC1C (configuration not stated)	0%	-4%	4%	i	-4%	i
